Assay results taken from PubChem BioAssay AID1159580 (chemical genetic matrix, 2015).
Hit rate of the full screen: of about 5,500 compounds, about 2,000 (36%) were called active. Inconclusive results (about 18%) are left out. Cut-off read from the data, not from the text of the source: active = normalized growth mostly below about 0.91 (no sharp cut-off); inconclusive = no clear call, values can overlap the other calls; inactive = mostly above about 0.92. The list shows a part of the results.

Experiment: chemical genetic growth profiling, strain panel (AID 1159580);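 note: tested at 20 µM; growth read once vehicle control cultures reached saturation at 30 °C; 1 = growth at the plate median or of vehicle wells; lower values mean less growth of the strain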
Settings: growth OD
[1] = S. cerevisiae deletion strains, locus YAL013W, strain DEP1, active compounds read low
[2] = S. cerevisiae deletion strains, locus YBR229C, strain ROT2, active compounds read low
[3] = S. cerevisiae deletion strains, locus YDL101C, strain DUN1, active compounds read low
[4] = S. cerevisiae deletion strains, locus YDL134C, strain PPH21, active compounds read low
[5] = S. cerevisiae deletion strains, locus YDR150W, strain NUM1, active compounds read low
[6] = S. cerevisiae deletion strains, locus YEL061C, strain CIN8, active compounds read low
[7] = S. cerevisiae deletion strains, locus YGR078C, strain PAC10, active compounds read low
[8] = S. cerevisiae deletion strains, locus YHR030C, strain SLT2, active compounds read low
[9] = S. cerevisiae deletion strains, locus YHR087W, strain rtc3, active compounds read low
[10] = S. cerevisiae deletion strains, locus YJR043C, strain POL32, active compounds read low
[11] = S. cerevisiae deletion strains, locus YJR075W, strain HOC1, active compounds read low
[12] = S. cerevisiae deletion strains, locus YLR039C, strain RIC1, active compounds read low
[13] = S. cerevisiae deletion strains, locus YLR058C, strain SHM2 (second series), active compounds read low
[14] = S. cerevisiae deletion strains, locus YLR085C, strain ARP6, active compounds read low
[15] = S. cerevisiae deletion strains, locus YLR262C, strain YPT6, active compounds read low
[16] = S. cerevisiae deletion strains, locus YML094W, strain GIM5, active compounds read low
[17] = S. cerevisiae deletion strains, locus YMR219W, strain ESC1, active compounds read low
[18] = S. cerevisiae deletion strains, locus YMR263W, strain SAP30, active compounds read low
[19] = S. cerevisiae deletion strains, locus YMR307W, strain GAS1, active compounds read low
[20] = S. cerevisiae deletion strains, locus YNL153C, strain GIM3, active compounds read low
[21] = S. cerevisiae deletion strains, locus YNL298W, strain CLA4 (second series), active compounds read low
[22] = S. cerevisiae deletion strains, locus YNL322C, strain KRE1, active compounds read low
[23] = S. cerevisiae deletion strains, locus YNR030W, strain Alg12, active compounds read low
[24] = S. cerevisiae deletion strains, locus YOL006C, strain TOP1, active compounds read low
[25] = S. cerevisiae deletion strains, locus YPL055C, strain LGE1, active compounds read low
[26] = S. cerevisiae deletion strains, locus YPL241C, strain CIN2, active compounds read low
[27] = S. cerevisiae deletion strains, locus YPR135W, strain CTF4, active compounds read low

Measured: normalized growth

Cc1ccc(=O)n(Cc2ccc(Cl)c(Cl)c2)n1
inactive: [1] 0.989 | [2] 1.01 | [3] 0.958 | [4] 0.989 | [5] 0.968 | [6] 1 | [7] 0.977 | [8] 0.892 | [9] 1.01 | [10] 0.966 | [11] 0.986 | S. cerevisiae deletion strains, locus YKL190W, strain CNB1, active compounds read low 0.988 | [12] 0.921 | [13] 0.986 | [14] 0.938 | [15] 0.913 | [16] 0.974 | [17] 0.992 | [18] 0.99 | [19] 1.06 | [20] 0.949 | [21] 0.954 | [22] 0.988 | [23] 0.988 | [24] 0.899 | [25] 1.03 | [26] 0.985 | [27] 0.918

O=C(Cc1ccc(Cl)c(Cl)c1)OCCN1CCCC1
inactive: S. cerevisiae deletion strains, locus YAL040C, strain CLN3, active compounds read low 1.02 | S. cerevisiae deletion strains, locus YDR363W, strain ESC2, active compounds read low 1.02 | S. cerevisiae deletion strains, locus YER002W, strain NOP16, active compounds read low 0.997 | [7] 0.994 | [20] 0.999 | S. cerevisiae deletion strains, locus YNL175C, strain NOP13, active compounds read low 1.02 | S. cerevisiae deletion strains, locus YNL197C, strain WHI3, active compounds read low 1 | S. cerevisiae deletion strains, locus YNL224C, strain SQS1, active compounds read low 1.01 | [22] 0.99 | S. cerevisiae deletion strains, locus YOR083W, strain WHI5 (second series), active compounds read low 1.03

O=C1CCCN1c1ccc(Cl)c(Cl)c1
active: [16] 0.853 | [26] 0.847
inactive: [1] 0.987 | [2] 0.977 | [3] 0.939 | [4] 0.969 | [5] 0.968 | [6] 0.933 | [7] 0.976 | [8] 0.8 | [9] 0.989 | [10] 0.97 | [11] 0.983 | [12] 0.916 | [13] 0.988 | [14] 0.894 | [15] 0.949 | [17] 0.988 | [18] 0.984 | [19] 0.9 | S. cerevisiae deletion strains, locus YNL128W, strain TEP1, active compounds read low 0.94 | [20] 0.95 | [21] 0.911 | [22] 0.974 | [23] 0.96 | [24] 0.748 | [25] 0.889 | [27] 0.913 | S. cerevisiae strains, strain wild type, active compounds read low 0.978
